The whole screen tested about 140,000 compounds, of which about 1,700 (1.2%) were called active. The sample holds actives, similar compounds and a random draw of the others, so the mix is not that of the screen. A number with no mark means an inactive call.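 How the source made its calls: active means viability at or below a set limit, 4 SD under the median of all tested compounds (cut at about 3.7% in these data); inactive means the rest.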
Test: growth suppression of PTEN-null HCT116, primary screen, cell-based, CellTiter-Glo (AID 827);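 further: PTEN knockout HCT116 line with beta catenin targeted HCT116 as companion control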
Settings: 60 h, at 10 µM, hits give low values

Row | SMILES | viability
1 | Cc1ccc(S(=O)(=O)N2CCN(CC(=O)N/N=C/c3cc([N+](=O)[O-])ccc3Cl)CC2)cc1 | 74.4%
2 | Cc1cccc(C(=O)OCC(=O)Nc2sc3c(c2C#N)CCC3)c1 | 95.8%
3 | Cc1cc(C)c2nc3nc(C)cc(C)c3c(N)c2c1 | 2.26% (active)
4 | O=C(NC(Nc1nc2ccc([N+](=O)[O-])cc2s1)(C(F)(F)F)C(F)(F)F)c1ccccc1 | 1.46% (active)
5 | COc1cccc(NC(=O)c2ccc(Cn3cc([N+](=O)[O-])cn3)o2)c1 | 86.8%
6 | O=C(Cc1ccccc1)Nc1cccc(C(=O)N/N=C/c2ccco2)c1 | 92.6%
7 | COc1ccc(/C(N)=N/OC(=O)CCCc2ccccc2)cc1 | 94.9%
8 | CC(=O)NC(C)c1nc2ccccc2n1Cc1ccccc1F (configuration not stated) | 102%
9 | CC(C)(C)NCCCOc1ccc(Cl)cc1C(C)(C)C | 40.9%
10 | CNc1nc(Nc2ccc(C)c(Cl)c2)nc(N)c1[N+](=O)[O-] | 2.94% (active)
11 | Cc1c(Cl)cnc(NC(=O)COC(=O)c2ccc(S(=O)(=O)NCc3ccco3)cc2)c1Cl | 85.2%
12 | CCCC(=O)Nc1ccc(C(=O)N/N=C/c2ccc[nH]2)cc1 | 80.1%
13 | COc1ccc(CC(=O)Nc2ccc(C(=O)NC(C)(C)C)cc2)cc1 | 92.4%
14 | CC(C)n1c(C(O)c2ccccc2)nc2ccccc21 (configuration not stated) | 101%
15 | COc1ccc(/C=C2/C(=O)OCc3cc(OC)c(OC)cc32)c(OC)c1 | 71.4%
16 | CC(C)/C=N/NC(=O)c1cc(Br)ccc1O | 89%
17 | COC(=O)c1cc(C(=O)N(Cc2ccccc2)c2ccccn2)cc([N+](=O)[O-])c1 | 94.2%
18 | COC(=O)CN1C(=S)N(c2ccccc2)C(=O)C1CC(=O)Nc1ccc(Cl)cc1 (configuration not stated) | 91.3%
19 | CCOc1cc(/C=N/NC(=O)OC)ccc1OCCSc1ccc(Cl)cc1 | 93.7%
20 | COc1ccc(OC)c(C2C3=C(N=c4s/c(=C\c5cccc(O)c5)c(=O)n42)c2ccccc2CC3)c1 (configuration not stated) | 3.19% (active)
21 | CSc1nc(C)cc(SC(C(C)=O)C(=O)Nc2ccccc2)n1 (configuration not stated) | 88.1%
22 | O=C(NCCN1CCN(Cc2ccccc2)CC1)c1cc2c(=O)[nH]c3ccccc3c2s1 | 2.62% (active)
23 | CC1CCCCN1C(=S)NCc1ccccc1 (configuration not stated) | 94.7%
24 | CCOC(=O)c1c(/N=C/c2cc(C)ccc2O)sc2c1CCC2 | 91.9%

Row | SMILES | viability
25 | O=C(COC(=O)/C(=C/c1cccs1)c1cccs1)NCc1ccccc1Cl | 91.8%
26 | O=C(Nc1ccc2ccccc2c1)/C(=C\c1ccc2c(c1)OCO2)NC(=O)c1ccco1 | 95.8%
27 | COC(=O)c1sc2ncccc2c1OCc1ccc(Cl)cc1Cl | 63.7%
28 | Cc1ccc(C(=O)N2CC(=O)Nc3ccccc32)o1 | 100%
29 | Cc1cc(Cl)ccc1NC(=S)N1CCC(C(N)=O)(N2CCCCC2)CC1 | 88.6%
30 | COc1ccc(NS(=O)(=O)c2ccc(NC(=S)NC(=O)/C=C/c3ccc(C)cc3)cc2)nn1 | 94.4%
31 | Cc1cccc(NC(=O)CSc2nc3[nH]ncc3c(=O)[nH]2)c1 | 90.2%
32 | Cc1ccc(NC(=O)CC2S/C(=N/N=C3\CCCc4ccccc43)NC2=O)cc1 (configuration not stated) | 65.5%
33 | CC1CCN(C(=S)NC2CC3CCC2C3)CC1 (configuration not stated) | 95.9%
34 | Cc1ccc(C2=N/C(=C\c3ccc(OS(=O)(=O)c4ccc(C)cc4)cc3)C(=O)O2)cc1 | 92.6%
35 | O=C(CCC(=O)c1cccs1)NCc1ccccc1 | 97.4%
36 | COc1cccc(/C=N/NC(=O)c2cccc([N+](=O)[O-])c2)c1OS(=O)(=O)c1ccc(C)cc1 | 71.7%
37 | Cc1ccc(C(CC(=O)O)Nc2nc(N3CCCCC3)nc(N3CCCCC3)n2)cc1 (configuration not stated) | 99.5%
38 | CC(=O)NC1=NN(C(C)=O)C(C)(CCS(=O)(=O)c2ccc(Cl)c(Cl)c2)S1 (configuration not stated) | 94.7%
39 | NC1=C([N+](=O)[O-])C(c2ccccc2)C2=C(CCCC2=O)O1 (configuration not stated) | 95.7%
40 | CC(C)=C(NC(=O)c1ccccc1)C(=O)N/N=C(\C)c1ccccc1O | 88.4%
41 | O=C(CN1C(=O)C2C3CCC(C3)C2C1=O)Oc1ccc2ccccc2c1 (configuration not stated) | 86%
42 | Cc1ccc(C(=O)NCC2CCCO2)o1 (configuration not stated) | 101%
43 | COc1cccc(CNCCc2c[nH]c3ccccc23)c1OCc1ccccc1F | 1.43% (active)
44 | Cc1noc(C)c1COC(=O)c1cc2ccccc2cc1O | 86.5%
45 | CCc1ccccc1NC(=O)CN(C)C(=O)COc1ccc(C)nc1[N+](=O)[O-] | 95.3%
46 | COc1ccccc1C(=O)Nn1c(-c2cccs2)nc2ccccc2c1=O | 95%
47 | Cc1cc(C)cc(OCC(=O)Nc2nc3ccc([N+](=O)[O-])cc3s2)c1 | 103%
48 | Cc1ccc(/C=C/C(=O)Nc2cc(S(=O)(=O)N3CCCCCC3)ccc2OCC(F)(F)F)o1 | 75.3%

Row | SMILES | viability
49 | CC(=O)OC(C)C[N+](C)(C)C (configuration not stated) | 98.9%
50 | CCOc1ccccc1C1CC(c2cccc(NS(C)(=O)=O)c2)=NN1C(=O)c1ccccc1 (configuration not stated) | 84.5%
51 | CCn1c(/C=N/NC(=O)c2ccc(OC)cc2)nc2ccccc21 | 14.3%
52 | O=C(CC(O)(C(F)(F)F)C(F)(F)F)Nc1ccc(Cl)c(Cl)c1 | 2.05% (active)
53 | CC(C)(C)C(=O)N1CCC[C@@]1(CO)C(=O)O | 93.1%
54 | COc1ccc(Nc2cc(C)nc(-n3nc(C)cc3C)n2)cc1 | 18.6%
55 | CC(NC(=O)c1cccc2ccccc12)c1ccc2c(c1)CCCC2 (configuration not stated) | 25.1%
56 | O=C1NC(c2ccccc2)CCC1(Cl)Cl (configuration not stated) | 95.3%
57 | CC1=CC(C)(C)Nc2ccc(OC(=O)CN3C(=O)C4CCCCC4C3=O)cc21 (configuration not stated) | 0.76% (active)
58 | CCOc1ccc2nc(Cl)c(C3CC(c4ccccc4)=NN3C(=O)c3cccs3)cc2c1 (configuration not stated) | 1.17% (active)
59 | Cc1cc(C)c2c(n1)sc1c(=O)n(-c3ccccc3)c(=O)[nH]c12 | 97.1%
60 | COc1ccc(CC(=O)N/N=C(\C)c2ccccn2)cc1 | 4.88%
61 | N#C/C(C(=O)N1CCOCC1)=C1/SC(Cc2ccc(F)cc2)C(=O)N1c1ccccc1 (configuration not stated) | 89.2%
62 | O=C(O)c1cnn2c(C(F)(F)F)cc(-c3ccccc3)nc12 | 95.3%
63 | O=C(Nc1ccc2c(c1)OCO2)c1ccc(N2C(=O)c3ccccc3C2=O)cc1 | 93.1%
64 | NS(=O)(=O)c1ccc(CCNC(=S)Nc2ccc(S(N)(=O)=O)cc2)cc1 | 96.8%
65 | Fc1ccccc1/C=C1\CCCC2=C1Nc1ncnn1C2c1ccccc1F (configuration not stated) | 2.48% (active)
66 | Cc1nc(C)c(C(=O)Nc2cccc(C)c2C)o1 | 109%
67 | O=C1/C(=C\c2cccnc2)CN(Cc2ccccc2)C/C1=C\c1cccnc1 | 1.06% (active)
68 | O=C(/C=C\c1cn(-c2ccccc2)nc1-c1cccs1)N1CCOCC1 | 67.3%
69 | O=C(Nc1cccc2ccccc12)c1onc2c1CCCC2 | 0.29% (active)
70 | N#Cc1ccc(C(=O)Nc2nc(-c3cccs3)c(C(=O)C(F)(F)F)s2)cc1 | 40.3%
71 | COc1cc(/C=N\NC(=O)CNC(=O)c2cccc([N+](=O)[O-])c2)ccc1O | 98.5%
72 | COc1ccc(OCc2cn3c(C)cc(C)nc3n2)cc1 | 99.6%

Source: PubChem BioAssay AID827 (SRMLSC, 2007)
